Test results as given in PubChem BioAssay (NCATS).
Inconclusive results are not listed. Where a call stands in place of a potency, no number is given. Calls of active or inactive are those of the source. Calls follow the shape of the dose curve; as a rule, active = well fitted curve in the direction sought with a large enough effect; inconclusive = small, poorly fitted or top-dose-only effect, or another doubt; inactive = no such curve, though single readings can be large; an effect the other way counts as inactive or inconclusive.

target: Glutaminase kidney isoform, mitochondrial (Homo sapiens) (UniProt O94925); test: qHTS for Inhibitors of Glutaminase (GLS): LOPAC Validation (AID 624146); settings: glutaminase enzyme activity inhibition; series mostly up to 46.1 µM; also: nearly all actives have a fitted effect of over 60% in size; also: potency is read from the fitted curve at half-maximal effect
Sequence (O94925 whole entry, looked up, canonical isoform): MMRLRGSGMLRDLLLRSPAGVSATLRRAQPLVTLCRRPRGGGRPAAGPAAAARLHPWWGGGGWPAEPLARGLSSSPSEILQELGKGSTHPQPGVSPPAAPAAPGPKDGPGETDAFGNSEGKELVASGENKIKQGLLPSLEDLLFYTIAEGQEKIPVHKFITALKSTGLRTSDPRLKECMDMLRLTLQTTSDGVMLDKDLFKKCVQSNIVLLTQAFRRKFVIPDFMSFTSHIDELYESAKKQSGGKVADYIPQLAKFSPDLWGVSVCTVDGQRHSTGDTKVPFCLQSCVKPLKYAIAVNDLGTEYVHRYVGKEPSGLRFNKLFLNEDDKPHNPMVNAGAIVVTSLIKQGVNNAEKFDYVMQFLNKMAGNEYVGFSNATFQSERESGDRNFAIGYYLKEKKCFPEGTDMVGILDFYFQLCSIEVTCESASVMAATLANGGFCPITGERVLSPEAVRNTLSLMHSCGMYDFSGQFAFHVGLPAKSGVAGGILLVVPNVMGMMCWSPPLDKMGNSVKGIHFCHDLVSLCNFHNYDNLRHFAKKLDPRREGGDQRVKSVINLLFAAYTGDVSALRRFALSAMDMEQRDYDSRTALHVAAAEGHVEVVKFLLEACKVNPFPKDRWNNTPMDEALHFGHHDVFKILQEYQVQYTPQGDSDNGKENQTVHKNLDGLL
Summary of the method: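 Enzyme dispensed in phosphate buffer (45 mM, pH 8.2, 0.02% Tween-20), compounds pinned in, then 1 mM L-glutamine solution and the glutamate oxidase–HRP–Amplex Red mix added; fluorescence read immediately and again after 30 min at room temperature.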

SMILES | Potency
Oc1ccc(O)cc1 | 2510 nM (active)
CCCn1c(=O)[nH]c(=O)c2[nH]cnc21 | inactive
CCCC1O[C@@H]2C[C@H]3[C@@H]4CCC5=CC(=O)C=C[C@]5(C)[C@H]4[C@@H](O)C[C@]3(C)[C@]2(C(=O)CO)O1 (stereo partly drawn) | inactive
O=C1CCC(c2ccc(-n3ccnc3)cc2)=NN1 | inactive
C1CCc2nnnn2CC1 | inactive
CC[C@H](C)C(=O)O[C@H]1CCC=C2C=C[C@H](C)[C@H](CC[C@@H]3C[C@@H](O)CC(=O)O3)[C@H]21 | inactive
CNCCC(Oc1ccccc1C)c1ccccc1 (stereo not drawn) | inactive
CC(=O)O[C@H]1C[C@@H]2CC[C@@H]3[C@H](CC[C@@]4(C)[C@H]3C[C@H]([N+]3(C)CCCCC3)[C@@H]4OC(C)=O)[C@@]2(C)C[C@@H]1[N+]1(C)CCCCC1 | inactive
C[C@@H]1C(=O)NC2=Nc3cccc(Cl)c3CN21 | inactive
Nc1cc(Cl)c(NC2=NCCN2)c(Cl)c1 | inactive
CC(CCc1ccccc1)NCC(O)c1ccc(O)c(C(N)=O)c1 (stereo not drawn) | inactive
CNCCC=C1c2ccccc2CCc2ccccc21 | inactive
CC1(C)CCC(NC(=O)[C@@H](N)CCC(=O)O)CC1 | inactive

test system: not listed separately; test: qHTS of Trypanosoma Brucei Inhibitors: LOPAC Validation (AID 624147); settings: purified enzyme assay, luminescence, 45 min; series mostly up to 57.5 µM
Summary of the method: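 Activity of T. brucei pyruvate kinase was followed by Kinase-Glo Plus luminescence after the enzyme reacted 45 min at room temperature with 130 uM ADP (final) and substrate. Test compounds were added before ADP at multiple concentrations.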

SMILES | outcome
COc1cc(NS(C)(=O)=O)ccc1Nc1c2ccccc2nc2ccccc12 | inactive
CC(C)COC(=O)OCN1C(=O)CN(CCN2CC(=O)N(COC(=O)OCC(C)C)C(=O)C2)CC1=O | inactive
N[C@H](CO)C(=O)O | inactive
COc1cc2c(cc1O)CC[C@@H]1[C@@H]2CC[C@]2(C)[C@@H](O)CC[C@@H]12 | inactive
CN1C2CCC1CC(OC(=O)c1c[nH]c3ccccc13)C2 (stereo not drawn) | inactive
CCC(NC(C)C)C(O)c1ccc(O)c(O)c1 (stereo not drawn) | inactive
N[C@@H](Cc1cnc[nH]1)C(=O)O | inactive
C[C@]12CC[C@@H]3c4ccc(O)cc4CC[C@H]3[C@@H]1CC[C@@H]2O | inactive
C[N+]1(CCCCC[N+]2(C)CCCC2)CCCC1 | inactive
O=C(O)c1cc2cc(Cc3cccnc3)ccc2o1 | inactive
Oc1ccc(O)cc1 | inactive
CCCn1c(=O)[nH]c(=O)c2[nH]cnc21 | inactive
CCCC1O[C@@H]2C[C@H]3[C@@H]4CCC5=CC(=O)C=C[C@]5(C)[C@H]4[C@@H](O)C[C@]3(C)[C@]2(C(=O)CO)O1 (stereo partly drawn) | inactive
O=C1CCC(c2ccc(-n3ccnc3)cc2)=NN1 | inactive
CC(C)C[C@H]1C(=O)N2CCC[C@H]2[C@]2(O)O[C@](NC(=O)[C@@H]3C=C4c5cccc6[nH]c(Br)c(c56)C[C@H]4N(C)C3)(C(C)C)C(=O)N12 | inactive
C1CCc2nnnn2CC1 | inactive
CC[C@H](C)C(=O)O[C@H]1CCC=C2C=C[C@H](C)[C@H](CC[C@@H]3C[C@@H](O)CC(=O)O3)[C@H]21 | inactive
CNCCC(Oc1ccccc1C)c1ccccc1 (stereo not drawn) | inactive
CC(=O)O[C@H]1C[C@@H]2CC[C@@H]3[C@H](CC[C@@]4(C)[C@H]3C[C@H]([N+]3(C)CCCCC3)[C@@H]4OC(C)=O)[C@@]2(C)C[C@@H]1[N+]1(C)CCCCC1 | inactive
COC(=O)[C@H]1[C@H]2C[C@H]3c4[nH]c5ccccc5c4CCN3C[C@H]2CC[C@@H]1O | inactive
C[C@@H]1C(=O)NC2=Nc3cccc(Cl)c3CN21 | inactive
Nc1cc(Cl)c(NC2=NCCN2)c(Cl)c1 | inactive
CC(CCc1ccccc1)NCC(O)c1ccc(O)c(C(N)=O)c1 (stereo not drawn) | inactive
CNCCC=C1c2ccccc2CCc2ccccc21 | inactive
CC1(C)CCC(NC(=O)[C@@H](N)CCC(=O)O)CC1 | inactive
